Measured values taken from PubChem BioAssay (NCATS).
Results filed as inconclusive are left out. The source made the active and inactive calls. Calls follow the shape of the dose curve; as a rule, active = well fitted curve in the direction sought with a large enough effect; inconclusive = small, poorly fitted or top-dose-only effect, or another doubt; inactive = no such curve, though single readings can be large; an effect the other way counts as inactive or inconclusive.

Key:
[1] = system: HEK293; assay: Cytotoxic Profiling of Annotated Libraries Using Quantitative High-Throughput Screening (AID 1296008); conditions: Five cell lines viability, CellTiter-Glo ATP luminescence, 48-72 h; max response: hits give low values; also: nearly all actives have a fitted effect of over 60% in size
Procedure, shortened: (§1)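 Cytotoxicity was measured as CellTiter-Glo ATP luminescence, read after 10 min at room temperature. Compound treatment of the cells lasted 48 or 72 hr at 37 degrees Celsius in a qHTS format.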

[2] = system: HaCat; assay: as above; conditions: Five cell lines viability, CellTiter-Glo ATP luminescence, 48-72 h; max response: hits give low values
Procedure, shortened: as §1

[3] = system: KB-3-1; assay: as above; conditions: Five cell lines viability, CellTiter-Glo ATP luminescence, 48-72 h; max response: hits give low values
Procedure, shortened: as §1

[4] = system: NIH3T3; assay: as above; conditions: Five cell lines viability, CellTiter-Glo ATP luminescence, 48-72 h; max response: hits give low values
Procedure, shortened: as §1

[5] = system: C33A; assay: Primary qHTS to identify gynecologic anti-cancer compounds using libraries of approved drugs and bioactive compounds (AID 1345084); conditions: Gynecologic cancer cell panel viability, ATPlite luminescence, 48 h; series mostly up to 57.5 µM; also: nearly all actives have a fitted effect of over 55% in size
Procedure, shortened: (§2)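 Measured: luminescence after ATPlite addition (15 min, RT). Exposure: 48 h, 37 C, 5% CO2.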

[6] = system: CAOV3; assay: as above; conditions: Gynecologic cancer cell panel viability, ATPlite luminescence, 48 h; series mostly up to 57.5 µM
Procedure, shortened: as §2

[7] = system: CASKI; assay: as above; conditions: Gynecologic cancer cell panel viability, ATPlite luminescence, 48 h; series mostly up to 57.5 µM
Procedure, shortened: as §2

[8] = system: Es-2; assay: as above; conditions: Gynecologic cancer cell panel viability, ATPlite luminescence, 48 h; series mostly up to 57.5 µM
Procedure, shortened: as §2

[9] = system: HeLa; assay: as above; conditions: Gynecologic cancer cell panel viability, ATPlite luminescence, 48 h; series mostly up to 57.5 µM
Procedure, shortened: as §2

[10] = system: Hek293T; assay: as above; conditions: Gynecologic cancer cell panel viability, ATPlite luminescence, 48 h, control line for the selectivity index; series mostly up to 57.5 µM
Procedure, shortened: as §2

[11] = system: JEG-3; assay: as above; conditions: Gynecologic cancer cell panel viability, ATPlite luminescence, 48 h; series mostly up to 57.5 µM
Procedure, shortened: as §2
% is scaled to controls: 0 for no effect and ±100 for the full control effect.

CC(=O)N[C@H]1[C@H](O[C@H]2CC[C@@]3(C)C(CC[C@]4(C)C3CC=C3[C@@H]5CC(C)(C)CC[C@]5(C(=O)OC5OCC(O)C(O)C5O)CC[C@]34C)C2(C)C)O[C@H](COC2OC(C)C(O)C(OC3OC(C)C(O)C(O)C3O)C2O)[C@@H](O)[C@@H]1O (stereo partly drawn)
inactive: max response [1] -2.57% | max response [2] 2.89% | outcome [3] | max response [4] 3.74% | activity change, negative = cytotoxicity [5] -0.0854% [at 11.6 µM] | activity change, negative = cytotoxicity [6] 0.431% [at 11.6 µM] | activity change, negative = cytotoxicity [7] 5.69% [at 11.6 µM] | activity change, negative = cytotoxicity [8] 4.54% [at 11.6 µM] | activity change, negative = cytotoxicity [9] 1.75% [at 11.6 µM] | activity change, negative = cytotoxicity [10] 4.04% [at 11.6 µM] | activity change, negative = cytotoxicity [11] 1.81% [at 11.6 µM]

C=C(CO)C12OC1C1(C)C(=CC2=O)C(O)C(O)CC1C (stereo not drawn)
inactive: max response [1] -0.602% | max response [2] -9.32% | max response [3] 3.94% | max response [4] -6.8% | Potency [5] | Potency [6] | Potency [7] | Potency [8] | Potency [9] | Potency [10] | Potency [11]

CC12CCC(C(OC3OC(COC4OCC(O)(CO)C4O)C(O)C(O)C3O)C1)C(C)(C)O2 (stereo not drawn)
inactive: max response [1] -9.12% | max response [2] -11.8% | max response [3] 1.72% | max response [4] 0.27% | Potency [5] | Potency [6] | Potency [7] | Potency [8] | Potency [9] | Potency [10] | Potency [11]

COc1ccc(CNC(=O)c2sc3nc(C)cc(C)c3c2N)cc1
inactive: max response [1] -0.378% | max response [2] -25% | max response [3] -4.88% | max response [4] -5.95% | Potency [5] | Potency [6] | Potency [7] | Potency [8] | Potency [9] | Potency [10] | Potency [11]

CC(c1ncncc1F)C(O)(Cn1cncn1)c1ccc(F)cc1F (stereo not drawn)
inactive: max response [1] -0.4% | max response [2] -2.25% | max response [3] 0.345% | max response [4] -5.84% | Potency [5] | Potency [6] | Potency [7] | Potency [8] | Potency [9] | Potency [10] | Potency [11]

CC1CC(O)/C=C/C(O)C(O)CC(=O)Cc2c(Cl)c(O)cc(O)c2C(=O)O1 (stereo not drawn)
inactive: max response [1] 0.716% | max response [2] -4.28% | outcome [3] | max response [4] -18.1% | Potency [5] | Potency [6] | Potency [7] | Potency [8] | Potency [9] | Potency [10] | Potency [11]

O=C(c1ccc2nccnc2c1)N1CCCCC1
inactive: max response [1] -81.1% | max response [2] -44.6% | outcome [3] | max response [4] -40.7% | Potency [5] | Potency [6] | Potency [7] | Potency [8] | Potency [9] | Potency [10] | Potency [11]

CCC(O)C(C)C1CCC(C(C)C(=O)O)O1 (stereo not drawn)
inactive: max response [1] -7.28% | max response [2] 3.27% | outcome [3] | max response [4] 2.92% | Potency [5] | Potency [6] | Potency [7] | Potency [8] | Potency [9] | Potency [10] | Potency [11]

N#Cc1ccc(C(=O)N2CCC3(CC2)N=C(N)c2c(F)ccc(F)c2N3)cn1
inactive: max response [1] -18.7% | max response [2] 2.01% | max response [3] -9.49% | max response [4] -5.13% | Potency [5] | Potency [6] | Potency [7] | Potency [8] | Potency [9] | Potency [10] | Potency [11]

C=C1CCC2C(C(C)(C)O)CCC2(C)CC(O)C(=C)CCC1O (stereo not drawn)
inactive: max response [1] 2.07% | max response [2] -2.57% | max response [3] 2.13% | max response [4] -9.68% | Potency [5] | Potency [6] | Potency [7] | Potency [8] | Potency [9] | Potency [10] | Potency [11]

N#C[C@@H]1CCCN1C(=O)CNC12CC3CC(CC(O)(C3)C1)C2
inactive: max response [1] -12.1% | max response [2] -2.22% | outcome [3] | max response [4] -1.17% | Potency [5] | Potency [6] | Potency [7] | Potency [8] | Potency [9] | Potency [10] | Potency [11]

Fc1ccc2nc(CCC#Cc3ccccn3)cn2c1
inactive: max response [1] -6.15% | max response [2] -2.5% | max response [3] -13.9% | max response [4] -0.863% | Potency [5] | Potency [6] | Potency [7] | Potency [8] | Potency [9] | Potency [10] | Potency [11]

COc1c(C)c(OCC(O)C(C)(C)O)cc2c1COC2=O (stereo not drawn)
inactive: max response [1] -24.2% | max response [2] -8.24% | outcome [3] | max response [4] -1.75% | Potency [5] | Potency [6] | Potency [7] | Potency [8] | Potency [9] | Potency [10] | Potency [11]
